ClpP mod = qHTS Assay for Activators of ClpP; ATP-dependent Clp protease proteolytic subunit (Bacillus subtilis (strain 168)), P80244; purified B. subtilis ClpP, FRET peptide cleavage, 20 min; Potency, µM (series often up to 57.5 µM), for the others: at the top dose activity change, negative = active; actives 1.9% (n = 340,000); active means well fitted falling curve with a large enough effect; inconclusive means small, poorly fitted or top-dose-only effect; inactive means no such curve, though single readings can be large or run the other way; further: the source files actives as falling curves though it sought activators and does not explain the sign; nearly all actives have a fitted effect of over 65% in size
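Buffer: 100 mM Tris/HCl pH8, 100 mM KCl, 0.05% low protease BSA, 2.5% glycerol, 0.01% Tween-20. ClpP 10 microg/mL final; 20 min RT; delta FRET normalized to ADEP and DMSO controls.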
DT40 TDP1 CPT = qHTS for Inhibitors of human tyrosyl-DNA phosphodiesterase 1 (TDP1): qHTS in cells in presence of CPT; chicken DT40 Tdp1-/-;hTDP1 cells + 20 nM CPT, ATP luminescence, 48 h; Potency, µM (top dose mostly 46.2 µM), without a hit: top-dose activity change, negative = growth inhibition, hits mostly inhibitors; actives 12% (n = 420,000); further: on the % scale 0 is the no-effect control and ±100 the full control effect; nearly all actives have a fitted effect of over 55% in size
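Chicken DT40 Tdp1-/- cells complemented with human TDP1, 400 cells/well, exposed to compounds plus 20 nM camptothecin for at least 48 h at 37 C; viability read as ATP content by CellTiter-Glo luminescence.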
TDP1 block = qHTS Assay for Inhibitors of Tyrosyl-DNA Phosphodiesterase (TDP1); Tyrosyl-DNA phosphodiesterase 1 (Homo sapiens), Q9NUW8; recombinant TDP1, AlphaScreen DNA substrate cleavage; Potency, µM (highest dose often 130 µM), for inactives: at the highest dose activity change, negative = inhibition, hits mostly inhibitors; actives 0.28% (n = 350,000); AID 485290, 2010; further: on the % scale 0 is the no-effect control and ±100 the full control effect; nearly all actives have a fitted effect of over 40% in size
Target sequence (Q9NUW8 whole entry, looked up): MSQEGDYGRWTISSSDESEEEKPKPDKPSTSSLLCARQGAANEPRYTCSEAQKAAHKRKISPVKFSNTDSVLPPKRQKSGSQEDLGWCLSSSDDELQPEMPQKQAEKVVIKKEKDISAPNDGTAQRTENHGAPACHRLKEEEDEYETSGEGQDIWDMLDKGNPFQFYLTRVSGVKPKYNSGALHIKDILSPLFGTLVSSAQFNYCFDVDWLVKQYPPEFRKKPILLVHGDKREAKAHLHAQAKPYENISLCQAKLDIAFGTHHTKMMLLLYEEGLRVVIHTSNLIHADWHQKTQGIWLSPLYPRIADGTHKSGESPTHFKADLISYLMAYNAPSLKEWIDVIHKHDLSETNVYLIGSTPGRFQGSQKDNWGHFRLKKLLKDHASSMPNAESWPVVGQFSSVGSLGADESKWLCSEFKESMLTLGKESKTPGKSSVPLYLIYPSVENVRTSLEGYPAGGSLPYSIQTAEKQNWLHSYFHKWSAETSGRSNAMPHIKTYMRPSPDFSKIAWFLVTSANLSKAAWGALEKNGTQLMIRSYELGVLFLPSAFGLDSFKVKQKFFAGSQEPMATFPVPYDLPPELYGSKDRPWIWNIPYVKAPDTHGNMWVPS
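Here, a 5' biotin and 3' phosphotyrosine-FITC DNA oligonucleotide reports Tdp1 activity: intact substrate bridges AlphaScreen beads, while cleavage leaves a 3' phosphate and drops signal. All incubations at room temperature.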
DT40 TDP1 no CPT = qHTS for Inhibitors of human tyrosyl-DNA phosphodiesterase 1 (TDP1): qHTS in cells in absence of CPT. actives 15% (n = 420,000). Potency, µM (top dose mostly 46.2 µM), for inactives: at the highest dose activity change, negative = growth inhibition, actives largely listed as inhibitors. DT40 Tdp1-/- hTDP1 cells, no CPT, ATP luminescence, 48 h; further: on the % scale 0 is the no-effect control and ±100 the full control effect; nearly all actives have a fitted effect of over 55% in size
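Readout: luminescence from CellTiter-Glo after 30 min in the dark at RT. Cells: DT40 Tdp1-/- with stable hTDP1, 400/well. Exposure: compounds alone, ≥48 hr, 37 °C.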
* marks the source's active call; other numbers are inactive results; u = inconclusive; x = no result shown. The list is not random: actives were taken first. Their share in the collection is about 17%. Unless noted, the call rests on the fitted dose curve; in most records, active means well fitted curve in the direction sought with a large enough effect; inconclusive means small, poorly fitted or top-dose-only effect, or another doubt; inactive means no such curve, though single readings can be large; an effect the other way counts as inactive or inconclusive. Potency means the concentration at half of the fitted maximal effect.

SMILES	ClpP mod	DT40 TDP1 CPT	TDP1 block	DT40 TDP1 no CPT
Cc1ccccc1OC1(C)CCN(Cc2ccc3ccccc3c2)C1 (configuration not stated)	-18.0%	u	x	16.4µM*
COc1ccc(Nc2cc(C(=O)NCCCN(C)Cc3ccccc3)c3ccccc3n2)c(OC)c1	-1.1%	14.6µM*	9.5%	13µM*
O=C(C[n+]1ccccc1Cl)c1ccc(I)cc1	-2.5%	-11.1%	x	u
CCNC(=O)[C@H](C)/C=C/C(NC(=O)OCc1ccccc1)c1ccc(C(=O)OC)cc1 (some centres not stated)	x	x	4.5%	x
O=C(N/N=C/c1c(O)n(-c2ccccc2Cl)c(=O)c2ccccc12)c1cccnc1	-0.2%	u	1.3%	-26.5%
COc1cc(C(O)c2nc(-c3ccccc3)cs2)ccc1F (configuration not stated)	-7.1%	7.31µM*	x	6.51µM*
OC(CN1CCN(c2cccc(C(F)(F)F)c2)CC1)c1c[nH]c2ccccc12 (configuration not stated)	-3.6%	u	8.3%	23.1µM*
Cc1ccc(OCc2cc(C(=O)N(C)Cc3cnc4ccccn34)no2)cc1C	-3.2%	14.6µM*	5.4%	11.6µM*
CC(=O)c1ccc(Nc2nc3ccccc3nc2NS(=O)(=O)c2cccs2)cc1	-4.9%	14.6µM*	0.3%	9.2µM*
COc1ccc(-c2ccc(OC)c([C@H]3[C@H]4C=CC[C@@H](C)[C@@H]4C(=O)N3Cc3ccccc3)c2)cc1C	-5.7%	u	2.4%	10.3µM*
OC(COCc1cccs1)CN1CCN(c2cccc(C(F)(F)F)c2)CC1 (configuration not stated)	8.9%	18.4µM*	0.0%	20.6µM*
CCOC(=O)C1CCN(c2nc3c(S(=O)(=O)c4ccccc4)nnn3c3ccc(Cl)cc23)CC1	-4.1%	23.1µM*	1.0%	14.6µM*
CCOc1cc(-c2ccc(OC(=O)c3ccc(Cl)cc3)c(OC)c2)cc(=O)c2c(C)oc(C)c12	-1.9%	4.61µM*	7.8%	5.17µM*
CCCn1ncc(CN2CCC(n3nccc3NC(=O)c3ccccc3OC)CC2)c1C	1.5%	u	2.3%	-25.0%
CCOc1ccccc1/C=N/Nc1ccc(Cl)nn1	-2.0%	4.7%	x	-21.2%
CC(C)(C)c1ccc(S(=O)(=O)NCc2nc3cccnc3n2Cc2ccccc2Cl)cc1	-4.5%	u	4.4%	u
COCCn1c(SCC(=O)Nc2ccc(S(=O)(=O)N(C)C)cc2)nc2ccccc21	0.3%	-17.4%	4.7%	-26.6%
Cc1ccccc1NC(=O)Cn1c(=O)oc2cc(Br)ccc21	1.9%	u	4.7%	13µM*
O=C(NCCc1ccccc1)c1ccc2c(c1)N(Cc1ccccc1)C(=O)c1ccccc1S2=O (configuration not stated)	-3.7%	29.1µM*	-2.3%	u
Cc1ccccc1C(=O)N1CCN(c2ccccn2)CC1	u	0.1%	6.6%	-6.3%
COc1c(C(=O)Nc2ccccc2N2CCOCC2)cc2ccccc2c1Br	u	u	x	23.1µM*
CCN(Cc1ccccc1)S(=O)(=O)c1ccc(-c2coc(C)n2)cc1	-5.9%	13µM*	-3.3%	23.1µM*
CCc1ccc(NC(=O)N2CCN(c3nnc(C)c4c(C)n(-c5ccc(Cl)cc5)nc34)CC2)cc1	-28.4%	u	x	23.1µM*
COc1cccc(C2c3c(ncn(-c4cccc(C)c4)c3=N)Oc3ccc4ccccc4c32)c1 (configuration not stated)	x	x	4.2%	x
CCN(CC)CCNC(=O)COc1ccc(OC)cc1	-0.4%	18.1%	1.7%	10.9%
Cc1cc(NC(=O)CSc2nc3c(c(=O)n2-c2ccccc2)SC(C)C3)no1 (configuration not stated)	2.1%	u	0.0%	20.6µM*

High-throughput results: PubChem BioAssay, National Center for Advancing Translational Sciences (NCATS)
